Results as given in ChEMBL document CHEMBL3988442, “University of Dundee, Small-Polar-MMV Screening Library” (2021).
For some of these results: Entries with a potency or affinity are not part of this list.

Experiments:
Design in all cases: scale not given: direction of the effect not stated beside the values
[1] = molecular target: Protein translocase subunit SecA (Escherichia coli (strain K12)) (UniProt P10408); assay: Assay to Identify E. coli SecA ATPase Inhibitors; assay type: functional; conditions: 30 µM
[2] = molecular target: T1, Ubiquitin-activating enzyme e1, putative (Leishmania donovani (strain BPK282A1)) (UniProt E9BSI1); assay: Leishmania donovani Ubiquitin Activating Enzyme (LdE1); assay type: functional; conditions: 30 µM
T1 sequence (whole entry): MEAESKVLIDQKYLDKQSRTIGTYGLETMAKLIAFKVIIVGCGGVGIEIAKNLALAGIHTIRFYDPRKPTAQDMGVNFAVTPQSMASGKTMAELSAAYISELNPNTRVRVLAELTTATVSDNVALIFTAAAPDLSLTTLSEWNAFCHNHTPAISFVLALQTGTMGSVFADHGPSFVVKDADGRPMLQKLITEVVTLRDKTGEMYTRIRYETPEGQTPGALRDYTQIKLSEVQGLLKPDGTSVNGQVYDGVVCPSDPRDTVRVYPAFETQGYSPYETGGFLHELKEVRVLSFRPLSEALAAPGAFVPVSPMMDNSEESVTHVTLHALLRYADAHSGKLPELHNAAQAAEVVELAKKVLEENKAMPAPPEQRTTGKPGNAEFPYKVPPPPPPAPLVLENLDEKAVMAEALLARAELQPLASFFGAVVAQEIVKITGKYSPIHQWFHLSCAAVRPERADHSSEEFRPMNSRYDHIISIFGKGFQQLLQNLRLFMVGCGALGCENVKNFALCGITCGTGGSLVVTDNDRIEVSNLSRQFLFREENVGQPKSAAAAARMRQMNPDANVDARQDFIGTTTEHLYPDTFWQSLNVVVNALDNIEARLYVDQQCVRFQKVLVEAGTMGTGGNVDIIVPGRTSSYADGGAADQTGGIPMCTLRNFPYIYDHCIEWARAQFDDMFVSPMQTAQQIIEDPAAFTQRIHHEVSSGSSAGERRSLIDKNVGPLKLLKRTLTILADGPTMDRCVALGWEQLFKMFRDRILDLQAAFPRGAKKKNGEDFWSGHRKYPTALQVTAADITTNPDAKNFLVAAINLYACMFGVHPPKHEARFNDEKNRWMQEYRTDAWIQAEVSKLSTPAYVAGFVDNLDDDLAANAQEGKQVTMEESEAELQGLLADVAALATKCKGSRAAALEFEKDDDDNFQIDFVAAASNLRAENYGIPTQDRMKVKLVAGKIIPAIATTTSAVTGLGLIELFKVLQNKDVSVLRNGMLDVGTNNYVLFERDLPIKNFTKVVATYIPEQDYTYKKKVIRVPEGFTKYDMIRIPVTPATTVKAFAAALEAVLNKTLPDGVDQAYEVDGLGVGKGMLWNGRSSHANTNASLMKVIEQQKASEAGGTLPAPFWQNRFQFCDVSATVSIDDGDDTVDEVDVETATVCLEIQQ

[3] = molecular target: AMP-activated protein kinase, AMPK (Homo sapiens) (UniProt P54646+O43741+P54619+Q9UGJ0+Q9Y478+Q13131+Q9UGI9); assay: AMP-dependent Kinase enzyme assay. An in vitro enzyme assay that detects ADP turnover that is directly proportional to AMPK activity. This uses naive AMPK that is activated during the assay with MK-8722; assay type: functional; conditions: 30 µM
[4] = molecular target: Sialic acid-binding Ig-like lectin 9 (Homo sapiens) (UniProt Q9Y336); assay: Hs-Siglec9 ALPHAscreen SOP 20170721; conditions: 10 µM
Trypanosoma cruzi = assay: Trypanosoma cruzi phosphomannomutase and mannose-1-phosphate guanylyltransferase assay; assay type: functional; conditions: 10 µM
[5] = molecular target: T2, Arginase-2, mitochondrial (Homo sapiens) (UniProt P78540); assay: in vitro enzyme assay to detect the production of urea directly proportional to the activity of Arginase II; assay type: functional; conditions: 33.3 µM; also: in the data most compounds retested in dose-response had high values
T2 sequence (whole entry): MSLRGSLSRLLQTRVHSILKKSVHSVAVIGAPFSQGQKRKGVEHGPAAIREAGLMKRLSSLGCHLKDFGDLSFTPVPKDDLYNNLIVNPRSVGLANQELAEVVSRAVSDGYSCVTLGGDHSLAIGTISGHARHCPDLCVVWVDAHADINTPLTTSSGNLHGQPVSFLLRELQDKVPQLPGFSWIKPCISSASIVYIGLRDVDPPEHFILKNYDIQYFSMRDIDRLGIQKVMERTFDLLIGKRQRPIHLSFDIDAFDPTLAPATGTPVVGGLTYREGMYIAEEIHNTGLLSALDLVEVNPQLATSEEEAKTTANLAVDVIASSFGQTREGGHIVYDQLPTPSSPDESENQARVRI

[6] = molecular target: T3, Proteasome subunit beta (Trypanosoma cruzi) (UniProt O96673); assay: Trypanosoma cruzi proteasome chymotrypsin-like activity (TcProtChymo) assay.; also: in the data most compounds retested in dose-response had high values; assay type: functional; conditions: 9.37 µM
T3 sequence (whole entry): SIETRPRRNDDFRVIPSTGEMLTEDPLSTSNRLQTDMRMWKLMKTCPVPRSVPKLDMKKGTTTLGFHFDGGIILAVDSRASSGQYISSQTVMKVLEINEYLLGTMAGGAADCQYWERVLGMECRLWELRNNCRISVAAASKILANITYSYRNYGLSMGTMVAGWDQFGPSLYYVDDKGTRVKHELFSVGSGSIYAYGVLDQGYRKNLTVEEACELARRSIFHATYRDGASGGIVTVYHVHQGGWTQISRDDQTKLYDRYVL

Homo sapiens = species: Homo sapiens; assay: To identify inhibition of the IFN signalling (Jak-Stat) pathway via expression of an eGFP reporter gene under the control of an IFN-stimulated response element (ISRE) containing MxA promoter.; assay type: functional; conditions: 30 µM
[7] = molecular target: T4, Tyrosyl-tRNA synthetase, putative (Trypanosoma cruzi (strain CL Brener)) (UniProt Q4DSP6); assay: Trypanosoma cruzi tyrosyl tRNA synthetase (TcYRS) _High Tyrosine SOP; assay type: functional; conditions: 30 µM; also: in the data most compounds retested in dose-response had high values
T4 sequence (whole entry): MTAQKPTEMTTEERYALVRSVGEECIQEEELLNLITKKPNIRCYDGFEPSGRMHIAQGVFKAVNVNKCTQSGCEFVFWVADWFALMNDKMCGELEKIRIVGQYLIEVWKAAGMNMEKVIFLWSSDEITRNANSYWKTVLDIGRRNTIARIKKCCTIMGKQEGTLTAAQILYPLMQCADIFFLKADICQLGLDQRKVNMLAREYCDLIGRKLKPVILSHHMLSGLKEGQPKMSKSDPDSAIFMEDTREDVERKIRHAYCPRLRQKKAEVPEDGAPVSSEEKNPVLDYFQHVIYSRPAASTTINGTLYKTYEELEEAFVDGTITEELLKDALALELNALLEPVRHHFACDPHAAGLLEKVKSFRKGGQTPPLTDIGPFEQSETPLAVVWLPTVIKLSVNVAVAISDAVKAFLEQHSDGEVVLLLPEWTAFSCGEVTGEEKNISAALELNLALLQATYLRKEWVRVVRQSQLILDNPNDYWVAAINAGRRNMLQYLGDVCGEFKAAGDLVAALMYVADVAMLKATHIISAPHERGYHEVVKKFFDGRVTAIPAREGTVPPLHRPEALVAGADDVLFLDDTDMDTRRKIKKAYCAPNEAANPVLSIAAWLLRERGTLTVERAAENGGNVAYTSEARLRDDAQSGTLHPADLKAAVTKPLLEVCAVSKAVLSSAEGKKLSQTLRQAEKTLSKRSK

[8] = molecular target: T4, Tyrosyl-tRNA synthetase, putative (Trypanosoma cruzi (strain CL Brener)); assay: Trypanosoma cruzi tyrosyl tRNA synthetase (TcYRS) SOP; assay type: functional; conditions: 30 µM
[9] = molecular target: Chromo domain-containing protein 1 (Saccharomyces cerevisiae (strain ATCC 204508 / S288c) (Baker's yeast)) (UniProt P32657); assay: ScCHD-1 Enzyme Inhibition Assay; assay type: functional; conditions: 30 µM; also: in the data most compounds retested in dose-response had high values
Chromo domain-containing protein 1 (Saccharomyces cerevisiae (strain ATCC 204508 / S288c) (Baker's yeast)), sequence (P32657 whole entry, the tested form may be a part): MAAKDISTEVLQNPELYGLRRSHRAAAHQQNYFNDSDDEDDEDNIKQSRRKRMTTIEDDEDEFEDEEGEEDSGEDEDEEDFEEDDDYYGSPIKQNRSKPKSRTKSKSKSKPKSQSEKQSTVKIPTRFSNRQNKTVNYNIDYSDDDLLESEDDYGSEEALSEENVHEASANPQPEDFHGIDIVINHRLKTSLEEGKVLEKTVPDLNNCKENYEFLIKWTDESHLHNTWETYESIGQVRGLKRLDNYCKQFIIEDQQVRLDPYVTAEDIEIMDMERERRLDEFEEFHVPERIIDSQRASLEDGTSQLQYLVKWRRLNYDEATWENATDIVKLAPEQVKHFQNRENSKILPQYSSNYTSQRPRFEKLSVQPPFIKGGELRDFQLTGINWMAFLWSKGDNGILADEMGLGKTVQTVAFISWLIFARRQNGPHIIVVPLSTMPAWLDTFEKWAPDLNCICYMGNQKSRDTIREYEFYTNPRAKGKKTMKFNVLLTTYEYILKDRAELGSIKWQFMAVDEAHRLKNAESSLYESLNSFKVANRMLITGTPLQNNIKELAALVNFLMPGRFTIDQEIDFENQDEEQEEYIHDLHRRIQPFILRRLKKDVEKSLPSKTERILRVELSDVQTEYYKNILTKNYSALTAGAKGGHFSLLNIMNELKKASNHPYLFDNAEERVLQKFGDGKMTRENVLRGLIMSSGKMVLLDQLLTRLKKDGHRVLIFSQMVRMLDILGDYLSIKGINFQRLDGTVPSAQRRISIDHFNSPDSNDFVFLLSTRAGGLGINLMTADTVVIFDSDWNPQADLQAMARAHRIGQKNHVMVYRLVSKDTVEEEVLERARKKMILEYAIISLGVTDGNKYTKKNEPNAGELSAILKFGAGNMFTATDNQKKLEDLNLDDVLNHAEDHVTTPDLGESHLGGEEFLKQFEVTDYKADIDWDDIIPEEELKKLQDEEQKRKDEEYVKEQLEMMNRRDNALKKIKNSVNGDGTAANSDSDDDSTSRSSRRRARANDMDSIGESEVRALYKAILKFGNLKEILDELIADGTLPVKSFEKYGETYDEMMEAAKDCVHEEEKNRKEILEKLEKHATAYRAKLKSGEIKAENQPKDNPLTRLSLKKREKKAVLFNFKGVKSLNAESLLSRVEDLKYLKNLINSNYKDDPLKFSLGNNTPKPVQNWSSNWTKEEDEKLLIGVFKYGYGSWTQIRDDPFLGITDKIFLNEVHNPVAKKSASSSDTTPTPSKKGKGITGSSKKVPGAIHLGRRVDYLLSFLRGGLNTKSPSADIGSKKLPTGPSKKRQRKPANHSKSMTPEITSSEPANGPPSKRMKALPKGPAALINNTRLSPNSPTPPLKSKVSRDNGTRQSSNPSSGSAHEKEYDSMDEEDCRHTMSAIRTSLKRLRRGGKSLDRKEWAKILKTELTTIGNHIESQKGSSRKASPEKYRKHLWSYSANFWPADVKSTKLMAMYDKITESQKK

Protein translocase subunit SecA (Escherichia coli (strain K12)), sequence (P10408 whole entry): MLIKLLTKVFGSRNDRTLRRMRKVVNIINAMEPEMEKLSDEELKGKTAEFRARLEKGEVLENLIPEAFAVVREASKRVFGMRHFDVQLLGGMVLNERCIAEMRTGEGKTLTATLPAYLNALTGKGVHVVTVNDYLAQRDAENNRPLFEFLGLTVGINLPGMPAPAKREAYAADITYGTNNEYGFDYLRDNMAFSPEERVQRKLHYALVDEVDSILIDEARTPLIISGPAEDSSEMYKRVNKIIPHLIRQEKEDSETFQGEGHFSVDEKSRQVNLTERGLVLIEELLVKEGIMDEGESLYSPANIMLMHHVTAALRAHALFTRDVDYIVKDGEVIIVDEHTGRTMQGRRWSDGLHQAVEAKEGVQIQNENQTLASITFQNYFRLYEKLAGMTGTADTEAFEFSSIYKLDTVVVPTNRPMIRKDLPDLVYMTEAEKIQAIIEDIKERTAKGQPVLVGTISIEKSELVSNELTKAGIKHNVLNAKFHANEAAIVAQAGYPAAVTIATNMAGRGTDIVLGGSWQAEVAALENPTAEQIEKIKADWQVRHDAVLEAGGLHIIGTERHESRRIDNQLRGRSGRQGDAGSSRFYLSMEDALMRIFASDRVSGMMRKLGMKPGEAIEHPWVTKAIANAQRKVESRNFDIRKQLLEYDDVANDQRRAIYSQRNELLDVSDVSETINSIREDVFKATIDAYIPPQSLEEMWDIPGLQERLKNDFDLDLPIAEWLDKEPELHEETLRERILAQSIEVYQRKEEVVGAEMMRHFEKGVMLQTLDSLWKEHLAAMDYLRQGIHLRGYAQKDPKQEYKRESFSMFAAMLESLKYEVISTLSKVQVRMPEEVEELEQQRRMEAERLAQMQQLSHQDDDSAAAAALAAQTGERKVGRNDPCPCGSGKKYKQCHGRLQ
Sialic acid-binding Ig-like lectin 9 (Homo sapiens), sequence (Q9Y336 whole entry): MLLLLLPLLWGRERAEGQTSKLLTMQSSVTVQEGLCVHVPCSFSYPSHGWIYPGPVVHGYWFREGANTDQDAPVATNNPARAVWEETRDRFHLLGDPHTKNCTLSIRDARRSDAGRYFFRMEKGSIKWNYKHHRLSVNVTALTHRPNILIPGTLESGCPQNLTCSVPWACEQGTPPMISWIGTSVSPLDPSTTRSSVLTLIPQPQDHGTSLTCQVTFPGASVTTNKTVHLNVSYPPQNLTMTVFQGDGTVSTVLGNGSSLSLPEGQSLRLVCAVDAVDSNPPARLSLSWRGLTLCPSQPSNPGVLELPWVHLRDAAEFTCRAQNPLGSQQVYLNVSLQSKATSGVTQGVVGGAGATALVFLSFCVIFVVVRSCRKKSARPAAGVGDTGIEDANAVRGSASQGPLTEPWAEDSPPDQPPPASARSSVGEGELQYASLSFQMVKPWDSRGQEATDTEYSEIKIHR

Row | Compound | Percent Effect [1] | Percent Effect [2] | Percent Effect [3] | Percent Effect [4] | Percent Effect (Trypanosoma cruzi) | Percent Effect [5] | Percent Effect [6] | Percent Effect (Homo sapiens) | Percent Effect [7] | Percent Effect [8] | Percent Effect [9]
1 | CC(C)(C(=O)NCC1CC1)c1ccccc1F | -8.21% | 4.17% | -4.88% | 2.97% | -4.18% | 0.442% | 15.6% | -2.36% | 2.1% | 2.56% | -3.44%
2 | CCn1cnnc1C1CCN(C(=O)c2ccc3cc[nH]c3c2)CC1 | -5.68% | 7.89% | 11.4% | 8.5% | -3.21% | 3.55% | 11% | -5.37% | -2.13% | 7.79% | -4.05%
3 | COC[C@@]12CCO[C@@H]1CCN(C(=O)COc1ccccc1OC)C2 | 0.312% | 8.22% | -2.94% | 5.31% | -4.76% | -2.4% | 17.2% | 3.04% | 5.21% | 11.1% | -3.51%
4 | CC(=O)Nc1nc(CN2CCCC2Cn2cc(C)cn2)cs1 (stereo unspecified) | 0.188% | 13% | 1.99% | -21.8% | 1.08% | -6.53% | 21.9% | 4.62% | 9.52% | 25.9% | -28.6%
5 | COc1ccccc1C(=O)N1CC(Cc2nccc3ccn(C)c23)C1 | -7.05% | 17.6% | 2.79% | 6.36% | 4.15% | -2.09% | 6.4% | 13.2% | 6.45% | 14.3% | -16.6%
6 | CCCc1nc(C)c(C(=O)NS(=O)(=O)c2ccc(C#N)cc2)s1 | -4.98% | 10.8% | -2.15% | 25.9% | 6.18% | 0.476% | 9.14% | 2.07% | 0.529% | 9.76% | -9.01%
7 | CC(C)CCC(C)NC(=O)c1ccc(OCC(N)=O)cc1 (stereo unspecified) | 0.307% | 10.8% | -4.08% | 5.06% | -2.7% | -1.43% | 10.5% | 11.1% | 5.82% | 12.2% | -4.44%
8 | Cc1cccc(CNCc2c(C)nn(C)c2N2CCOCC2)n1 | 0.786% | 8.22% | 4.7% | 2.65% | 5.09% | 13.2% | 19.3% | -6.96% | 8.6% | 15% | -6.04%
9 | Cc1cnn(CC2CCCN2C(=O)Cc2n[nH]c3ccccc23)c1 (stereo unspecified) | -5.48% | 10.1% | 14% | 7.2% | 2.17% | 7.61% | -0.0819% | 10.1% | 8.37% | 11.4% | -3.88%
10 | Cc1cnn(CCC(=O)N2CCN(c3ncccc3Cl)CC2)c1 | -2.22% | 3.8% | 10.2% | 2% | -4.21% | 1.94% | 10.3% | 18.8% | 1.04% | 2.53% | -5.44%
11 | CC1CCN(CCNC(=O)c2cncnc2C(C)C)CC1 | 0.314% | 4.17% | -2.65% | -7.34% | -5.34% | 2.21% | 11.1% | 0.616% | 1.05% | 5.13% | -2.34%
